Values without a mark were called inactive. Results filed as inconclusive are left out. The source made the active and inactive calls. Unless noted, calls follow the shape of the dose curve; as a rule, active = well fitted curve in either direction with a large enough effect (not every such curve was filed as active); inconclusive = small, poorly fitted or top-dose-only effect, or another doubt; inactive = flat fitted curve, though single readings scatter.

The target in assay [1] is Lysosomal acid glucosylceramidase (Homo sapiens) (UniProt P04062). Nature of the assay: Glucocerebrosidase-p2 (AID 348; in the data active = potency below about 10 µM; also: potency is read from the fitted curve at half-maximal effect). Conditions: purified GBA, blue fluorogenic substrate, 40 min. In a few lines:
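Normal human glucocerebrosidase (0.2 nM) with blue fluorogenic substrate (80 uM final) in citrate/phosphate pH 5.9 with 10mM sodium taurocholate, 0.01% tween-20; 40 min RT, NaOH/glycine stop; fluorescence Ex 365/Em 440; AC50 from a titration from 0.6 nM upwards.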

Assay [2] is described as follows: NFAT Signaling Pathway (AID 444).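 Also: carbachol stimulus at about its EC50 of 1 µM final; % is scaled to controls: 0 for no effect and ±100 for the full control effect.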 Conditions: Jurkat NFAT-bla M1, carbachol, beta-lactamase ratio, 5 h; at 7.69 µM (top of the series) unless noted. In outline:
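Jurkat cells with NFAT-driven β-lactamase reporter and co-expressed M1 receptor, stimulated with carbachol (final 1 uM, ~EC50), compound titration, 5 h at 37 °C. CCF4 loaded 1 h at RT; 460/530 nm ratio gave %activity and AC50.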

Assay [3] is described as follows: Stat Signaling Pathway (AID 446).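 Also: ME-180 cervical cancer cells given 40 pM IL-6 alongside compound; SIE-controlled beta-lactamase reporter measured as 460/530 nm FRET emission ratio; % is scaled to controls: 0 for no effect and ±100 for the full control effect.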 Conditions: ME-180 SIE beta-lactamase reporter, IL-6 stimulated, 5 h; at 7.69 µM (top of the series) unless noted. In a few lines:
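FRET read-out (405 nm excitation, 460/530 nm emission) of a beta-lactamase reporter under a STAT-inducible element in ME-180 cervical carcinoma cells. Cells with compound receive 40 pM IL-6 for 5 h. Values are normalised to AC90 stimulation and AC90 JAK-inhibitor controls.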

The target in assay [4] is Glucocorticoid receptor (Homo sapiens) (UniProt P04150). Nature of the assay: GR-GFP Redistribution (AID 450;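 active = compounds whose dose series gives a full or clear partial fitted curve of increased nuclear translocation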; also: potency is read from the fitted curve at half-maximal effect). As to conditions: U2OS GR-GFP nuclear translocation, laser cytometry, 2 h.
Chain of Glucocorticoid receptor (Homo sapiens) (P04150 whole entry, looked up): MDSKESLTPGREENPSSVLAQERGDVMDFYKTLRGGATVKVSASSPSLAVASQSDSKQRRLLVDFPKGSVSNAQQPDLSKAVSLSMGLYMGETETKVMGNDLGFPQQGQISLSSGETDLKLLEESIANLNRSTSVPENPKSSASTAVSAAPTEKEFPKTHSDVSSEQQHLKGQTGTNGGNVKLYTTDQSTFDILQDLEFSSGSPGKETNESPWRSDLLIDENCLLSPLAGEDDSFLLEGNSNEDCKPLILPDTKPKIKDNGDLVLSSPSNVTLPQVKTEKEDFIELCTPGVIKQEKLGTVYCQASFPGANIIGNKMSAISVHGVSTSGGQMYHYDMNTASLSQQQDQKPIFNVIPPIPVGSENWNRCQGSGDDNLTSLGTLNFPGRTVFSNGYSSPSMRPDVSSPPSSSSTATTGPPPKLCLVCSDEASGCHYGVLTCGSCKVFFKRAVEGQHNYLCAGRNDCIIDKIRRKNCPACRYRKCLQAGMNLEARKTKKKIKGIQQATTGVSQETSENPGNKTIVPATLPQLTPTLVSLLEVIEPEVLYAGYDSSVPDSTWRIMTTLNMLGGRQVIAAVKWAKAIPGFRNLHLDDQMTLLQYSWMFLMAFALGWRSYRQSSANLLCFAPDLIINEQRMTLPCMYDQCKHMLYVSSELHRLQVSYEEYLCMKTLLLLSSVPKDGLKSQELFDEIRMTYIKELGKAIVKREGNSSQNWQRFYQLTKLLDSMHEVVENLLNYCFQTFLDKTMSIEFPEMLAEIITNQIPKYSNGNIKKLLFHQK
Assay [5] shares this target. Nature of the assay: GR-EFC Redistribution (AID 451; calls by dose curve; also: potency is read from the fitted curve at half-maximal effect). Conditions: CHO-K1 GR-EFC translocation, beta-gal luminescence, 2 h. In outline:
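CHO-K1 cells expressing nuclear EA and GR-ED fragments of b-gal; compounds titrated up to 46 uM final, 2 h at 37 C. GR nuclear translocation read as complemented b-gal luminescence after 1 h RT detection.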

Assay [6] has as its target Mitogen-activated protein kinase 10 (Mus musculus) (UniProt Q61831). Nature of the assay: JNK3 AlphaScreen Assay (AID 530).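 Also: kinase came from lysate of stimulated human HepG2 cells; signal reports phosphorylation of biotinylated GST-cJun 1-79 at Ser73 with 10 µM ATP; % is scaled to controls: 0 for no effect and ±100 for the full control effect.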 As to conditions: JNK3 lysate, c-Jun phosphorylation; series mostly up to 11.4 µM. In outline:
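HepG2 lysate (IL-1b/TNFa pre-activated) + biotin-GST-cJun 1-79 + anti-pSer73 cJun; cpd titration, 15 min RT; ATP 10 uM start; Tris pH 7.6, MgCl2, DTT, vanadate; beads in EDTA buffer; AlphaScreen.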

In assay [7] the target is Cytochrome P450 1A2 (Homo sapiens) (UniProt P05177). Nature of the assay: p450-cyp1a2 (AID 410; calls by dose curve). Conditions: recombinant CYP1A2, luciferin-ME demethylation, luminescence; series mostly up to 11.4 µM. In a few lines:
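20nM CYP1A2, 100uM Luciferin-ME (=Km), 100mM KPO4; cpd 10 min RT; +NADPH regen, 60 min RT; stop/detect 20 min; luminescence. Normalized to furafylline 57 uM = full inhibition.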

Assay [8] has as its target 3',5'-cyclic-AMP phosphodiesterase 4B (Homo sapiens) (UniProt Q07343). Description: qHTS Assay for Inhibitors of PDE-IV (AID 607; active = well fitted activation curve with a large enough effect in the main read-out, with a control signal flat, not every such curve was filed as active; also: % of control where 0% means no effect). Conditions: HEK293 ACTOne CNG channel cells, membrane potential fluorescence; series mostly up to 22.9 µM. In outline: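 Cell-based read-out of cAMP via a modified cyclic nucleotide-gated channel and membrane potential dye (535/590 nm) in HEK293 cells expressing PDE4 endogenously. Compounds tested up to 22.9 uM final; 100 uM RO 20-1724 reference.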
Background: Quantitative high-throughput screening tests each substance at several concentrations.

A short description of assay [9]: AP1 Signaling Pathway (AID 357). Also: % is scaled to controls: 0 for no effect and ±100 for the full control effect. As to conditions: ME-180 (cervical carcinoma) AP-1-bla reporter, EGF-induced, beta-lactamase ratio, 5 h; at 7.69 µM (top of the series) unless noted. In outline:
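AP-1-bla ME-180 cells with beta-lactamase reporter under AP-1 response element, stimulated with EC50 EGF; compounds titrated, 5 hours at 37 degrees Celsius. CCF4 read at 460/530 nm ratio; positive and negative modulators judged by AC50.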

Assay [10] concerns the target Guanine nucleotide-binding protein G(i) subunit alpha-1 (Homo sapiens) (UniProt P63096). Nature of the assay: qHTS Assay for Inhibitors of RGS12 GoLoco Motif Activity (Green Fluorophore) (AID 879; active = well fitted curve in the direction sought with a large enough effect; an effect the other way counts as inactive or inconclusive;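 also: 0% = labeled peptide with Gαi1 and full inhibition = labeled peptide alone without protein; negative values mean loss of peptide binding seen as reduced polarization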). Conditions: Galphai1/FITC-RGS12 GoLoco peptide, fluorescence polarization; series mostly up to 57.1 µM. In a few lines:
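A drop in FITC polarization marked displacement of the FITC-tagged RGS12 GoLoco peptide (10 nM) from Gαi1 (50 nM). Compounds were incubated 10 min at room temperature in Tris pH 7.5 buffer containing 150 mM NaCl, 0.1 mM GDP and 0.05% NP40; unlabeled peptide titration served as control.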

The target of assay [11] is Cytochrome P450 2C9 (Homo sapiens) (UniProt P11712). Nature of the assay: qHTS Assay for Inhibitors and Substrates of Cytochrome P450 2C9 (AID 883; active = well fitted curve in the direction sought with a large enough effect; an effect the other way counts as inactive or inconclusive; also: nearly all actives have a fitted effect of over 60% in size; also: potency is read from the fitted curve at half-maximal effect). Conditions: recombinant CYP2C9, luciferin-H luminescence, 60 min; series mostly up to 11.4 µM. In a few lines:
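Signal: luciferase luminescence reporting luciferin produced by CYP2C9. Conditions: 10nM enzyme, Luciferin-H 100uM at KM, 25mM KPO4, 37C, 60 min NADPH-driven reaction. Reference: 57uM sulphaphenazole as 100% inhibition.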

The target of assay [12] is Cytochrome P450 2C19 (Homo sapiens) (UniProt P33261). Description: qHTS Assay for Inhibitors and Substrates of Cytochrome P450 2C19 (AID 899; active = well fitted curve in the direction sought with a large enough effect; an effect the other way counts as inactive or inconclusive; also: % is scaled to controls: 0 for no effect and ±100 for the full control effect; nearly all actives have a fitted effect of over 60% in size). As to conditions: recombinant CYP2C19, luciferin-H EGE luminescence; series mostly up to 11.4 µM. In outline: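 Signal comes from luciferase acting on luciferin released by CYP2C19-mediated hydroxylation of Luciferin-H EGE, 10uM (KM). Assay mix: 5nM enzyme, 50mM KPO4; 60 min at 37C with NADPH regeneration. Data normalized against 57uM ketoconazole.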

A short description of assay [13]: qHTS Assay for Identification of Small Molecule Agonists for Thrombopoietin (TPO) Signaling Pathway (AID 917; active = well fitted curve in the direction sought with a large enough effect; an effect the other way counts as inactive or inconclusive; also: % is scaled to controls: 0 for no effect and ±100 for the full control effect). As to conditions: TPO signaling pathway reporter cells, agonist qHTS, stimulated with TPO at its EC50; series mostly up to 38.5 µM. In outline:
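Human TPO receptor–transfected Ba/F3 cells (murine, IL-3-dependent) in IL-3-deficient medium; compounds plus TPO at EC50, 26 pM final; 24 hrs, 37 C; GpIIb-luciferase luminescence after 10 min RT detection.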

The target in assay [14] is Muscarinic acetylcholine receptor M1 (Rattus norvegicus) (UniProt P08482). Nature of the assay: qHTS Assay for Antagonists of Acetylcholine Muscarinic M1 Receptor: Measurement of IP-One Response (AID 944; active = well fitted curve in the direction sought with a large enough effect; an effect the other way counts as inactive or inconclusive; also: nearly all actives have a fitted effect of over 75% in size). As to conditions: CHO-M1 cells, IP-One HTRF, antagonist mode; series mostly up to 46.1 µM. In outline: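 Read-out: HTRF competition between d2-IP1 and Eu-cryptate anti-IP1 antibody, emission 620 and 665 nm. Stimulus was carbachol, EC80 (200 nM), for 30 min in M1-CHO cells (rat receptor), after 10 min compound pre-treatment.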
Chain of Muscarinic acetylcholine receptor M1 (Rattus norvegicus) (P08482 whole entry, looked up): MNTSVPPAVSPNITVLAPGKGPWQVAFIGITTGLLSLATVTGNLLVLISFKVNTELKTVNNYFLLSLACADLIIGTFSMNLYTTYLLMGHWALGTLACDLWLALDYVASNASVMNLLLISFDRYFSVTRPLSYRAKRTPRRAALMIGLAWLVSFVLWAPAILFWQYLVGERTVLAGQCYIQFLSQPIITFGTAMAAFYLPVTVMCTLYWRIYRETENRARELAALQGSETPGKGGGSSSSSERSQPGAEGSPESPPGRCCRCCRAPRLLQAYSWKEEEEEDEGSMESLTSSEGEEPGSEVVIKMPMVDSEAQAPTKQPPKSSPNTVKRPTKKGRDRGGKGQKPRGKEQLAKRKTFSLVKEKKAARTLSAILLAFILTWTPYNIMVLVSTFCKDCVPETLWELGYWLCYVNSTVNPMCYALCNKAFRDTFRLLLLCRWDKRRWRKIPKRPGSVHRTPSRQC

Assay [15] addresses Pyruvate kinase (Leishmania mexicana) (UniProt Q27686). Nature of the assay: qHTS Validation Assay for Inhibitors of Leishmania Mexicana Pyruvate Kinase (AID 945; active = well fitted curve in the direction sought with a large enough effect; an effect the other way counts as inactive or inconclusive;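 also: 0% = DMSO only neutral control wells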). As to conditions: purified L. mexicana pyruvate kinase, enzyme activity, E451W mutant enzyme; series mostly up to 57.5 µM. In a few lines: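 The enzyme is a highly purified E451W mutant of LmPYK used at 0.2 nM. It converts 0.5 mM PEP and 0.1 mM ADP over 1 h at room temperature; product ATP is quantified by luciferase luminescence relative to DMSO controls.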

For assay [16], the target named is Pyruvate kinase PKM (Homo sapiens) (UniProt P14618). Nature of the assay: qHTS Assay for Activators of Human Muscle Pyruvate Kinase (AID 954; active = well fitted curve in the direction sought with a large enough effect, not every such curve was filed as active;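 also: 0% = uninhibited enzyme and -100% = no enzyme or full thiadiazolimine inhibition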). As to conditions: purified human muscle pyruvate kinase, luciferase-coupled luminescence, 1 h; series mostly up to 57.5 µM. In outline:
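ATP production by PKM2 detected via luciferase luminescence after 1 h room-temperature reaction (0.1 nM enzyme, PEP at Km 0.5 mM, ADP 0.1 mM, pH 7.2 imidazole buffer). Inhibition scaled to no-enzyme control; activation referenced to 0.3 nM enzyme wells.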

Assay [17] addresses Alpha-galactosidase A (Homo sapiens) (UniProt P06280). Nature of the assay: Counterscreen for Glucocerebrosidase Inhibitors: qHTS Assay for Human alpha-Galactosidase at pH 4.5 (AID 992; active = well fitted curve in the direction sought with a large enough effect; an effect the other way counts as inactive or inconclusive; also: 0% is about no effect). As to conditions: purified enzyme, fluorogenic substrate; series mostly up to 76.9 µM. In outline:
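Fluorogenic 1536-well qHTS at pH 4.5 (citrate, Tween-20): 2 nM enzyme, 80 uM 4-MU-alpha-galactoside, 20 min room temperature, NaOH/glycine stop. Titration 0.7 nM to 77 uM, data normalized to no-enzyme and full-activity controls, Hill-fitted AC50.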

Assay [18] has as its target alpha-glucosidase (Oryza sativa, rice) (UniProt Q653V4). Description: Counterscreen for Glucocerebrosidase Inhibitors: qHTS Assay for Rice alpha-Glucosidase at pH 5.0 (AID 997; active = well fitted curve in the direction sought with a large enough effect; an effect the other way counts as inactive or inconclusive;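 also: 0% = full activity with enzyme and -100% = basal without enzyme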). As to conditions: rice alpha-glucosidase enzyme activity; series mostly up to 76.9 µM. In outline:
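Endpoint fluorogenic assay at pH 5.0: compounds (0.7 nM to 77 uM) titrated against 4 nM rice enzyme and 400 uM 4-MU-alpha-glucoside for 20 min at room temperature; NaOH/glycine stop, read ex 365/em 440 nm, Hill-fitted AC50.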

Assay [19] addresses Cytochrome P450 3A4 (Homo sapiens) (UniProt P08684). Description: qHTS Assay for Activators of Cytochrome P450 3A4 (AID 885; active = well fitted curve in the direction sought with a large enough effect; an effect the other way counts as inactive or inconclusive; also: potency is read from the fitted curve at half-maximal effect; nearly all actives have a fitted effect of over 65% in size). As to conditions: recombinant CYP3A4, Luciferin-PPXE luminescence, 60 min; series mostly up to 11.4 µM. In a few lines:
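Luminescent readout of luciferin formed from 25 uM Luciferin-PPXE (KM level) by 20 nM CYP3A4 in 200 mM KPO4, with 60 min NADPH-driven reaction at room temperature after 10 min compound exposure. Ketoconazole (57 uM) defined 100% inhibition.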

Chain of Lysosomal acid glucosylceramidase (Homo sapiens) (P04062 whole entry, looked up): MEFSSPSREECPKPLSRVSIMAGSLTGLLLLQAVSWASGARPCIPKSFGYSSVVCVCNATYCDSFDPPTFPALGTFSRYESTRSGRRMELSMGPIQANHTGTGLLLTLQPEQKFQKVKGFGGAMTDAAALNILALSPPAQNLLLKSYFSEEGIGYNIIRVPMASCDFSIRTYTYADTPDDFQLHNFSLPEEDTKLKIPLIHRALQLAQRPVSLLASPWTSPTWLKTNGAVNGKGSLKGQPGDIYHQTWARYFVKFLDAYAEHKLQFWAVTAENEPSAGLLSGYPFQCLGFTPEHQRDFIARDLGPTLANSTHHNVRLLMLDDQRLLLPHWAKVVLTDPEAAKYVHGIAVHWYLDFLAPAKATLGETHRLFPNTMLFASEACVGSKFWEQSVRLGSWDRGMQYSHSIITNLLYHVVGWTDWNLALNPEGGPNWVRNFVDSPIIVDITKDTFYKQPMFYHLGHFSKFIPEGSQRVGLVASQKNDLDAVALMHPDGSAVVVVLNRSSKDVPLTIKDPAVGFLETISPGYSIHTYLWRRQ
Chain of Cytochrome P450 1A2 (Homo sapiens) (P05177 whole entry, looked up): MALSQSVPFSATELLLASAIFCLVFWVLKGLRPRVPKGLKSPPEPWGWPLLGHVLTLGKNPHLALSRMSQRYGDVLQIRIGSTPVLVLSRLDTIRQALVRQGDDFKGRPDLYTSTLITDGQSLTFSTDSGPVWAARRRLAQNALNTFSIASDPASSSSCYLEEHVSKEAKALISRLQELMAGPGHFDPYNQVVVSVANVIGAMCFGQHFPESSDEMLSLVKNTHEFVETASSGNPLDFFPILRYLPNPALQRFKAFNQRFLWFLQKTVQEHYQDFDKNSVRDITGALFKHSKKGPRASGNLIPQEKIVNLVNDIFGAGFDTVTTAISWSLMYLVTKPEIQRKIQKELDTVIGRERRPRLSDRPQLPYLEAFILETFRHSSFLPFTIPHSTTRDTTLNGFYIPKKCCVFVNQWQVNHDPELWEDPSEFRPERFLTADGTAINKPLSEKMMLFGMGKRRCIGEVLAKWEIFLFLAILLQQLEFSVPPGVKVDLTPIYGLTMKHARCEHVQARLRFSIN
Chain of 3',5'-cyclic-AMP phosphodiesterase 4B (Homo sapiens) (Q07343 whole entry, looked up): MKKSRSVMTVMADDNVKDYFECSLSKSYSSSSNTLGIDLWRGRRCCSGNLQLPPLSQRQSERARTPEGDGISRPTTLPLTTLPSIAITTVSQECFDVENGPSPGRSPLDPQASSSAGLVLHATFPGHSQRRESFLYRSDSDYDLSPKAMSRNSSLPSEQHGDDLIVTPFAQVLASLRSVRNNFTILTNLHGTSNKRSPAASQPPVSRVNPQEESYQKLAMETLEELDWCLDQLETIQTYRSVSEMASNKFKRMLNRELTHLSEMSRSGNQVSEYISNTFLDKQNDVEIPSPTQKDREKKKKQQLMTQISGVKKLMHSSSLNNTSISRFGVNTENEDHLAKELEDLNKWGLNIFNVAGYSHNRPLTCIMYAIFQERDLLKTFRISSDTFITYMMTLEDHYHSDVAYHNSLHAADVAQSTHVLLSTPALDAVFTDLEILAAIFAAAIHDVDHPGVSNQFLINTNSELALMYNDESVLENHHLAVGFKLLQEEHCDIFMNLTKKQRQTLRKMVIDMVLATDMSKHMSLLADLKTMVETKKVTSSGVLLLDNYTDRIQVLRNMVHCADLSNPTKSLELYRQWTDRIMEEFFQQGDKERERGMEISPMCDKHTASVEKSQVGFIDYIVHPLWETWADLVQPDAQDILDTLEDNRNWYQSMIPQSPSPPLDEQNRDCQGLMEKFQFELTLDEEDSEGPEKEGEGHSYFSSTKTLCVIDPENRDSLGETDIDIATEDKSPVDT
Chain of Pyruvate kinase (Leishmania mexicana) (Q27686 2-499 E452W): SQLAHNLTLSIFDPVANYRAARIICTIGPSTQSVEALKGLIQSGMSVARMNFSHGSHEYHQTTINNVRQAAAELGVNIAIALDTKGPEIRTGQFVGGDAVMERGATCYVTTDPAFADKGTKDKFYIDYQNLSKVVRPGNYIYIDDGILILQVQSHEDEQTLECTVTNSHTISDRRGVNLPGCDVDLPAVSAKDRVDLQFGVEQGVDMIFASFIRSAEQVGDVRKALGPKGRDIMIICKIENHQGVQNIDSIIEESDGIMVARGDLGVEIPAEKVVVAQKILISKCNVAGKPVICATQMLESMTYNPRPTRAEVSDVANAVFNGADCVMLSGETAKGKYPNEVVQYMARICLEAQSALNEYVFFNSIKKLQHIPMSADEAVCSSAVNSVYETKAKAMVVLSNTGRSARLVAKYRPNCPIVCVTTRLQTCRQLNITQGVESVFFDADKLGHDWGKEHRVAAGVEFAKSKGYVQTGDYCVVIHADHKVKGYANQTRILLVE
Chain of Cytochrome P450 2C9 (Homo sapiens) (P11712 whole entry, looked up): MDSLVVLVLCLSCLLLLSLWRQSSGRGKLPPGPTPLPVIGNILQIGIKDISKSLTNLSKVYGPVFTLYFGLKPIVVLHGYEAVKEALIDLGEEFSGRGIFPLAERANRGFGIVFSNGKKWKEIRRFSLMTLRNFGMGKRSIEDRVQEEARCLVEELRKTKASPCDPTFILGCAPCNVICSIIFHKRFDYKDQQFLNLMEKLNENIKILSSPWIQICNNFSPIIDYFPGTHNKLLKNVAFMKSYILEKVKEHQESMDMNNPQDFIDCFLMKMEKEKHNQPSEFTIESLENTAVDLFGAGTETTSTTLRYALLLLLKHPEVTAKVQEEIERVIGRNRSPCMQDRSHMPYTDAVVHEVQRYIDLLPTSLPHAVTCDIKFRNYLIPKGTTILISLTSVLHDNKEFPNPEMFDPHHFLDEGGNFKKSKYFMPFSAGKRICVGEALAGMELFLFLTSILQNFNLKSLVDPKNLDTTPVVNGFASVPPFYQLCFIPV
Chain of Guanine nucleotide-binding protein G(i) subunit alpha-1 (Homo sapiens) (P63096 whole entry, looked up): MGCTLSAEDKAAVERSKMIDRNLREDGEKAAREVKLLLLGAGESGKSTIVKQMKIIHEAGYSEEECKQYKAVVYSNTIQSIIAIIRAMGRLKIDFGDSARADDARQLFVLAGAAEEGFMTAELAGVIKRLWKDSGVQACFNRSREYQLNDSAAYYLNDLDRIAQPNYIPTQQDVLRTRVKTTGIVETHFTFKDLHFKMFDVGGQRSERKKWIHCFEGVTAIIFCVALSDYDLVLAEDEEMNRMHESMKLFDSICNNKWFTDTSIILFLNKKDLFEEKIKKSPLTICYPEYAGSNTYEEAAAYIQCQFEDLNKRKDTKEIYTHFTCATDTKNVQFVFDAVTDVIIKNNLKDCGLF
Chain of Pyruvate kinase PKM (Homo sapiens) (P14618 whole entry, looked up): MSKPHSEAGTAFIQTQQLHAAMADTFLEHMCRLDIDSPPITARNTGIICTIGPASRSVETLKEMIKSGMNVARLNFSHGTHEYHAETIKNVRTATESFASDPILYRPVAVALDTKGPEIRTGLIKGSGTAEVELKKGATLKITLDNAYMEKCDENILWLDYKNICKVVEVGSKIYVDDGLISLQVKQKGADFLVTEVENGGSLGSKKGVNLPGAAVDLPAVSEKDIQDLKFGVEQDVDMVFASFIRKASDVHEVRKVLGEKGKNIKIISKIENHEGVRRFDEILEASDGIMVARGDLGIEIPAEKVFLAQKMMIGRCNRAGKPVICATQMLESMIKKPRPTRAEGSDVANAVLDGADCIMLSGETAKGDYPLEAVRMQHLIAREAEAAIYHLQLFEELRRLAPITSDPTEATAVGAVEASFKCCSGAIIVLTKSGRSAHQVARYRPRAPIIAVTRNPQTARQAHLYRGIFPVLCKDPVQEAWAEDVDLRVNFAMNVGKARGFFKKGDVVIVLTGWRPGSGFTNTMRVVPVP

`COc1cccc(Nc2ncc3nc(CCc4ccccc4)c(=O)n(C[C@H]4CCCO4)c3n2)c1`: the Potency was more than 11.4 µM in assay [1], more than 9.22 µM in assay [4] and more than 46 µM in assay [5]. In addition, the activity change, negative = inhibition in assay [2] was -6.15%. Also, the activity, negative = inhibition in assay [3] was -12.8%. Further, the Potency result in assay [6] was “inactive”.
Take `Nc1ccc(N=Nc2ccc(-c3ccc(O)cc3)cc2)c2ccc(S(=O)(=O)O)cc12`: the results for the Potency in [1], in assay [4] and in [5] were more than 11.4 µM, more than 46 µM and more than 9.22 µM, respectively. Besides, in assay [7], the activity change, negative = inhibition is -17.8% [at 2.29 µM]. The Potency entry in assay [8] was “inactive”.
With `Cc1cccc(Cl)c1NC[C@H](O)CN1CCN(C)CC1`, the values for the Potency in assay [1], in assay [4] and in assay [5] were more than 11.4 µM, more than 46 µM and more than 9.22 µM, respectively. For the same compound, the activity change, negative = inhibition in [2] was -10.1%. In [3], the activity, negative = inhibition was 6.35%. Further, the Potency result in [6] and in assay [8] was “inactive” throughout.
Consider `OC[C@H](S)CS`, for which the figures for the Potency in assay [1], in [4] and in assay [5] were more than 11.4 µM, more than 46 µM and more than 9.22 µM, respectively. In addition, the activity, negative = inhibition in assay [3] was 5.31%. Moreover, the Potency entry in [6] and in assay [8] was “inactive” in each case.
For `CSc1nc(N)c2ncn([C@@H]3O[C@@H](COP(=O)(O)OP(=O)(O)OP(=O)(O)O)[C@@H](O)[C@H]3O)c2n1`, the figures for the activity change, negative = inhibition in assay [9] and in assay [2] were 18.4% [at 38 µM] and 0.479% [at 38 µM], respectively. The Potency result in [7], in assay [6], in assay [8], in assay [11], in assay [12] and in [14] was “inactive” each time. Further, in assay [18], the Potency entry is “inactive”. In assay [3], the activity, negative = inhibition is -1.18% [at 38 µM]. Further, the Potency in [4] and in assay [5] was more than 46 µM throughout. Also, the call in assay [10], in assay [13], in assay [15], in assay [16] and in [17] was inactive.
Take `COc1cc2c(cc1OC)[C@H](c1ccccc1)CN(C)CC2`: the activity change, negative = inhibition in assay [9] is -2.12% [at 38 µM]; in assay [2], -8.45% [at 38 µM]. For the same compound, the Potency result in [7], in assay [6], in [8], in assay [14] and in [18] was “inactive” in each case. The activity, negative = inhibition in assay [3] is 0.584% [at 38 µM]. Moreover, the values for the Potency in assay [4], in assay [5] and in assay [19] were more than 46 µM, more than 46 µM and 12.6 µM (active), respectively. In addition, the outcome in assay [10], in assay [13], in assay [15], in assay [16] and in [17] was inactive.
For `Cc1cc(Cl)ccc1Nc1sc(C(=O)c2cc3cc(Cl)ccc3o2)c(N)c1C#N`, the Potency was more than 11.4 µM in [1], more than 46 µM in assay [4], more than 9.22 µM in assay [5] and 1.26 µM (active) in [11]. The activity, negative = inhibition in assay [3] is -13.7%. For the same compound, the Potency entry in [6] and in assay [8] was “inactive” throughout.

(Values after PubChem BioAssay (NCATS).)
